CCHF vOTU inh – CCHFV vOTU protease inhibitors, primary screen, biochemical, Pep-AMC substrate, fluorescence; Crimean-Congo hemorrhagic fever virus L polyprotein viral ovarian tumor (vOTU) protease …; inhibition, % at 11.5 µM; 370,000 compounds, 0.55% hits; AID 651958, 2012; further: 0% = vehicle wells with enzyme and 100% = no enzyme wells
FBA Mtb inh – Mtb FBA enzyme inhibitors, primary screen, biochemical, fluorescence, strain H37Rv | purified M. tuberculosis FBA, fluorescence read-out | 360,000 compounds, 2.3% hits | AID 588726, 2011 | inhibition, % at 1 µM; in the data active means inhibition above about 27%;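 further: 0% = vehicle and 100% = reference inhibitor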
Target sequence (P9WQA3 whole entry, looked up): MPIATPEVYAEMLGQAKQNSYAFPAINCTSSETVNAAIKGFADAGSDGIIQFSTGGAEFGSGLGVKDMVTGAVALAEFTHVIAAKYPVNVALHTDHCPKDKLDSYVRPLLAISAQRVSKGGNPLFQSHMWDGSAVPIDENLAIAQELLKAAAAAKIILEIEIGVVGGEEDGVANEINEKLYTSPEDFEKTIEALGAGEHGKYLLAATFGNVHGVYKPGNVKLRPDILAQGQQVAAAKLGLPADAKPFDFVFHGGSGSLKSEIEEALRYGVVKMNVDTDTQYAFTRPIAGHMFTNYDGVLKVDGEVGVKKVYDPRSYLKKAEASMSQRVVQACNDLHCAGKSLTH
RecA splice inh – Mtb RecA intein splicing inhibitors, primary screen, biochemical, fluorescence, HTS | inhibition, % (concentration not given with the values) | 290,000 compounds, 0.75% hits | Protein RecA (Mycobacterium tuberculosis (strain ATCC 25618 / H37Rv)), P9WHJ3 | cell-free RecA intein splicing; in the data active means inhibition above about 30%;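 further: 0% = vehicle wells and 100% = reference inhibitor control wells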
GDH-TPI counter – GDH-TPI coupling enzyme inhibitors, primary screen, artefact control for M. tuberculosis FBA inhibitor project, biochemical, absorbance, full deck. GDH-TPI coupled enzyme counterscreen, NADH absorbance. AID 588335, 2011. inhibition, % at 4.8 µM. 360,000 compounds, 1.2% hits;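 further: 0% = DMSO wells and 100% = wells lacking the enzyme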
An asterisk follows results filed as active; i = inactive; x = no result shown; + = active, no number; ! = not active in a repeat. Compounds with a hit are over-represented: about 4.2% of the library has one in this group of screens. Unless noted, no stated cut-off is given here; in the data, active means inhibition above about 30%; inactive means the rest.

SMILES	CCHF vOTU inh	FBA Mtb inh	RecA splice inh	GDH-TPI counter
CCCCC(=O)N(Cc1nc2sc(C)c(C)c2c(=O)[nH]1)C1CCCC1	16	0	-3	7
O=S(=O)(c1ccc(Cl)s1)N1CCC(c2cn3ccccc3n2)CC1	-17	x	x	x
O=C(Nc1ccc(F)c(Cl)c1)C1Cc2c(-c3ccco3)ccnc2O1 (centres undefined)	2	1	x	15
Cc1c(C(=O)/C=C/N(C)C)nnn1-c1ccc(Cl)cc1C#N	6	-4	-2	46*
COc1ccc(CN2CCN(c3ccccn3)CC2)c(OC)c1C	1	+!	1	19
CCOC(=O)/C(=N\Nc1ccc(Br)cc1)N1CC(C)OC(C)C1 (centres undefined)	x	-4	-2	37*
CCOc1cc(/C=N/NC(=O)c2ccccc2OCc2ccc(F)cc2)ccc1O	19	6	x	41*
CCCCCc1c(-c2ccc(Br)cc2)ncn1CCc1ccccc1OC	25	x	x	x
COc1cc(/C=N/NC(=O)C(=O)NCc2ccco2)cc(Cl)c1O	15	-2	0	36*
COc1ccc(/C=C/C(=O)Nc2ccc3nc4n(c(=O)c3c2)CCCC4)cc1	8	-1	-3	18
O=C(N/N=C/c1ccc(Sc2ccccn2)o1)c1cccc([N+](=O)[O-])c1	5	-5	-2	25
CCOC(=O)c1sc2c(c1C)C(c1cccs1)C1=C(CCCC1=O)N2 (centres undefined)	-243	+	-16	11
O=C(O)CC/C(=N\Nc1ccc(S(=O)(=O)N2CCOCC2)cc1[N+](=O)[O-])c1cccs1	19	-16	3	67*
COc1ccc(/C=C2\Sc3ccc(C(=O)NCc4cccnc4)cc3N(C)C2=O)cc1OC	4	0	-1	35*
CN(C(=O)COC(=O)c1cccc(S(=O)(=O)N2CCCCC2)c1)C1CCS(=O)(=O)C1 (centres undefined)	6	-1	0	-4
COc1ccc(-c2cc3c(=O)n(CC(=O)Nc4cccc(Cl)c4)nc(C)n3n2)cc1	-2	2	0	-10
CC(=O)OC[C@@H]1CN(Cc2ccccc2)C[C@H](n2cnc3c(N4CCOCC4)ncnc32)O1	-10	-2	x	0
CC(C)NC(=S)N/N=C/c1cccs1	20	-5	1	38*
CN1CCN(c2ccc(NC(=S)NC(=O)/C=C/c3ccco3)cc2)CC1	9	-2	0	31*
COc1cc2c(cc1OC)CN(CCC(C)c1ccc(Cl)cc1)CC2 (centres undefined)	-8	5	1	17
CC(/C=C/c1ccco1)=N\NC(=O)C(O)c1ccccc1 (centres undefined)	3	-1	1	17
Cc1ccc(-c2c(C)sc(NC(=O)C3C4CCC(O4)C3C(=O)O)c2C(=O)OC(C)C)cc1 (centres undefined)	12	3	3	9
Cc1cc(C)c(C(O)c2ncc(-c3ccccc3C)[nH]2)c(C)c1 (centres undefined)	-2	0	x	7
Cc1ccnc(N/C=C(/NC(=O)c2ccccc2)C(=O)N/N=C\c2ccc(Cl)cc2)n1	4	-5	0	91*
O=C(CCN1C(=O)S/C(=C\C=C\c2ccccc2)C1=O)Nc1ccc(O)cc1	12	-1	6	25
SMILES	CCHF vOTU inh	FBA Mtb inh	RecA splice inh	GDH-TPI counter
COC(=O)[C@]12C[C@H](CC(=O)N3CCN(C(=O)c4ccco4)CC3)C(=O)N(Cc3cccc4ccccc34)C1=C[C@H](COCc1ccccc1)O[C@@H]2C	7	x	x	x
COC(=O)Cc1c(C)c2ccc(OCC(=O)N3CCCC(C)C3)c(C)c2oc1=O (centres undefined)	-39	120*	2	10
COc1ccc2nc(NC(=S)N(C)C)sc2c1	22	-1	-1	44*
CCn1c(SCC(=O)NC2CCCC2)nnc1C(C)NC(=O)c1ccccc1Br (centres undefined)	9	2	-3	6
CC1(C)CC(=O)C2=C(C1)OC(N)=C(C#N)C21CCC2(CC1)OCCO2	-12	3	-5	-7
CC(C)(C)OC(=O)NCCC(=O)N/N=C/c1cccc2nccnc12	-8	1	-1	2
COc1ccc2c(c1)Cc1sc(NC(C)=O)nc1-2	81*	-3	5	29
COc1ccc(N2C3=C(C(=O)CC(C)(C)C3)C(c3cnn(C)c3)C3=C2CC(C)(C)CC3=O)cc1	-153	112*	-401	3
Cc1cc(C)n2c(NC3CCCC3)c(-c3ccc(F)cc3)nc2n1	1	x	x	x
Cc1nnc(NC(=O)CCS(=O)(=O)c2ccccc2)s1	6	5	2	5
CC(=O)Nc1nc2ncccn2c1-c1ccc(F)c(F)c1	-46	x	x	x
Cc1ccc2c(CN3C(=O)NC(C)(c4ccc5c(c4)OCO5)C3=O)cc(=O)oc2c1 (centres undefined)	1	3	2	18
Cc1ccc(-c2nc(C#N)c(NCC3CCCO3)o2)cc1 (centres undefined)	-34	180*	-1	6
COc1ccccc1N1CCN(C2CCCN(C(=O)c3ccsc3)C2)CC1 (centres undefined)	14	3	1	10
O=C(CCl)c1ccc2[nH]c(=O)oc2c1	-2	7	4	20
COc1ccc(/C=N/c2oc(-c3ccccc3)cc2C#N)cc1	1	12	-2	5
NS(=O)(=O)c1ccc(-c2ccc(/C=N/Nc3ccc(C(=O)O)cc3)o2)cc1	-1	-2	-71	34*
CC(=O)C1=C(O)C(=O)N(c2ccc(O)cc2)C1c1ccc(F)cc1 (centres undefined)	-2	0	4	11
CCN(CC)CCCNc1oc(-c2cccc(Cl)c2)nc1C#N	-65	134*	0	0
O=C(NN1C(=O)/C(=C/c2cccs2)SC1=S)c1ccncc1	7	-7	2	34*
COc1cc(NC(=O)c2cc([N+](=O)[O-])ccc2NC(=O)CN2CCN(c3ccccn3)CC2)cc(OC)c1	0	1	3	3
CCN(CC)CCN1CCN(c2cncc(-c3ccc4ccccc4c3)n2)CC1	-15	9	x	5
NC(=O)c1ccc(Oc2ccc3c(c2)CCC3)c([N+](=O)[O-])c1	12	6	2	2
COc1cccc(C(=O)Nc2ccc3c(C)cc(=O)oc3c2)c1	7	3	0	14
COc1cc(C=NNC(=O)c2ccc(NS(=O)(=O)c3cccs3)cc2)cc(Br)c1O	7	1	x	52*
SMILES	CCHF vOTU inh	FBA Mtb inh	RecA splice inh	GDH-TPI counter
COc1cccc2c1cc1c(=O)n(CC(=O)N3CCC(C)CC3)nc(C)n12	-85	+	-2	10
Cc1cccc(C(=O)N/N=C/c2ccc3c(c2)OCO3)n1	-9	-3	-2	33*
O=C(Nc1ccc(F)cc1)OCc1cn(Cc2cccc(Cl)c2)nn1	-4	x	x	x
O=c1/c(=C/c2ccco2)sc2n1CN(c1cccc(Br)c1)CN=2	18	-9	-3	38*
Cc1cccc(NC(=O)c2ncn3c2C(=O)N[C@H](C)C3)c1	8	1	x	x
CCCn1c(=NC(=O)c2c(-c3c(F)cccc3Cl)noc2C)c(C(=O)OCC)cc2c(=O)n3ccccc3nc21	x	x	-3	x
CN(Cc1c(F)cccc1Cl)C(=O)c1ccc(NS(=O)(=O)c2ccc3[nH]c(=O)[nH]c3c2)cc1	3	5	1	10
CCOC(=O)/C(C#N)=C1/C=CN(C)C=N1	9	-3	-2	50*
CC(OC(=O)/C=C/c1cccc(Cl)c1)C(=O)NC1CCCCC1C (centres undefined)	-18	1	x	4

Source: PubChem BioAssay (several laboratories)
